Screening data (PubChem)
Sampled rows, rich in hits. Any-hit rate of the full collection: about 3.9%.
MazEF act: MazEF (E. coli) toxin RNase activation; P0AE70; FAM/BHQ RNA-DNA oligo cleavage fluorescence, 5 h; activation, % at 20 µM; 350,000 tested, 0.32% active; AID 504720; in the data active = activation above about 50%
Vc quorum ag: quorum light induction in luxS cqsA deficient V. cholerae. activation, % at 18.7 µM. AID 588436. 350,000 tested, 0.16% active. V. cholerae BH1578 lux reporter, luminescence, 6 h; in the data active = activation mostly above about 9.7%, no sharp cut-off; inconclusive = no clear call, values can overlap the other calls; inactive = mostly below about 3.7%
Anthrax LF inh2: blocks Bacillus anthracis lethal factor protease. 360,000 tested, 0.12% active. inhibition, % at 10 µM. multiplex microsphere protease cleavage assay, LF; note: plate controls were buffer without enzyme for full effect and enzyme alone for no effect
Target sequence (P15917 whole entry, looked up): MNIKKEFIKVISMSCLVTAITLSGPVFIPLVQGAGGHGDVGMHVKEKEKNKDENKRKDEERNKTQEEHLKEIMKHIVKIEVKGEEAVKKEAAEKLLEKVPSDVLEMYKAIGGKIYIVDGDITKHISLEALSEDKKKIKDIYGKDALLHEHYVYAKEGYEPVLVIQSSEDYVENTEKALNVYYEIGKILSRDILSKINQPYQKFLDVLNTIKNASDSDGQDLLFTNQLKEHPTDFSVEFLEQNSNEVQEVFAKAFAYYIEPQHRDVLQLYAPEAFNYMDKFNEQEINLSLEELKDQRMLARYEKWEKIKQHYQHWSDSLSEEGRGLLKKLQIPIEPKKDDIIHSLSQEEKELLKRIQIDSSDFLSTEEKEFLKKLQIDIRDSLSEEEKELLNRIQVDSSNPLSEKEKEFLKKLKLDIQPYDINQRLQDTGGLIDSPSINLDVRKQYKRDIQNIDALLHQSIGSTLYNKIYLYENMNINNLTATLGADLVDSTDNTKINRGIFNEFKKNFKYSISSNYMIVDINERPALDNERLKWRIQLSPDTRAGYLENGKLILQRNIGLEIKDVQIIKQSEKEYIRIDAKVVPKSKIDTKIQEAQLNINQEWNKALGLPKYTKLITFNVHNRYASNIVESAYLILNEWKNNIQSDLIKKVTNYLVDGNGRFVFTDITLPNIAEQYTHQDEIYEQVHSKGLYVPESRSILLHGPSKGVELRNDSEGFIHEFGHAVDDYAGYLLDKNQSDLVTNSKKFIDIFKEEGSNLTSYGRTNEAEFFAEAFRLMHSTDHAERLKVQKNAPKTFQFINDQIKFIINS
BoNT F protease: BoNT F light chain protease inhibition; Multiplex microsphere protease cleavage assay, flow cytometry; inhibition, % at 10 µM; 360,000 tested, 0.22% active; in the data active = inhibition above about 35%, passing the limit was not always enough; inconclusive = no clear call, values can overlap the other calls; note: plate controls were buffer without enzyme for full effect and enzyme alone for no effect
Autofluor counter: counter-screen for toxin protease inhibitors: compound fluorescence | fluorescence intensity (no concentration beside the values) | compound autofluorescence counterscreen, microsphere flow cytometry; active compounds read high | 360,000 tested, 3.1% active; in the data active = fluorescence intensity above about 16000; inconclusive = no clear call, values can overlap the other calls
BoNT A protease: blocks Botulinum neurotoxin A light chain protease; multiplex microsphere protease substrate cleavage, flow cytometry; inhibition, % at 10 µM; 360,000 tested, 0.17% active; AID 588499; note: plate controls were buffer without enzyme for full effect and enzyme alone for no effect
* marks the source's active call; other numbers are inactive results; i = inactive; ? = inconclusive; . = not tested or not shown. Cut-off read from the data, not from the text of the source, unless noted: active = inhibition above about 30%; inconclusive = no clear call, values can overlap the other calls; inactive = below that.

SMILES	MazEF act	Vc quorum ag	Anthrax LF inh2	BoNT F protease	Autofluor counter	BoNT A protease
Cc1nc(N)nc(N)c1Oc1ccc(Cl)cc1	0.1	525.6*	0.7	-7.9	2801	-0.2
COC(=O)c1ccc(CSc2nc(N)cc(N)n2)cc1	8.8	i	-2.6	-0.1	23371*	0.4
c1ccc(-n2nnnc2SCc2cn3cccnc3n2)cc1	-17.2	i	-3.9	-0.1	23611*	-0.3
Cc1ccc(S(=O)(=O)Nc2ccccc2CNC2CCCCC2)cc1	-0.2	-0.4	-4.8	-6.0	4026	-0.3
CCc1ccc2c(c1)NC(=O)C2(C)Cc1ccc(Cl)s1 (centres undefined)	.	-0.9	1.2	-5.8	3715	-0.1
COC(=O)CSc1nnc(-c2cccnc2)n1-c1cccc(OC)c1	-2.6	i	1.4	0.8	7937	0.3
COc1ccc(-c2c(C)n([O-])c(C)c(-c3ccccc3)[n+]2=O)cc1OC	3.6	1.8	-3.3	4.0	21301*	2.1
CCC(NC(=O)c1ccccc1NC(=O)C(C)(C)C)C(=O)N1CC(C)OC(C)C1 (centres undefined)	52.1*	0.0	.	.	.	.
Cc1ccc(-c2noc(CCC(=O)NCC3CCCO3)n2)cc1 (centres undefined)	-24.6	-0.2	-1.0	-0.8	23346*	-0.4
CN(C)S(=O)(=O)c1ccc(S(=O)(=O)N(CC(=O)Nc2ccccc2)Cc2ccco2)cc1	0.6	0.8	1.2	-2.9	2480	0.3
O=C1CSCC(=O)N1c1ccccc1	1.1	i	-1.5	-0.8	2828	-0.3
CCCCC(=O)Nc1cccc(NC(=O)c2ccccc2Br)c1	-6.9	-0.2	-1.5	1.2	20490*	0.3
Cc1cccc(C)c1C(=NCCCN(C)C)c1ccccc1	-4.4	i	-0.3	-7.4	2120	0.2
CN(C)c1nc(N2CCN(c3ccc(F)cc3)CC2)c(C#N)c(=O)o1	-16.4	-0.7	?	?	?	?
O=C(C1CCC(=O)N1Cc1ccccc1Cl)N1CCC2(CC1)OCCO2 (centres undefined)	6.2	i	0.3	7.9	20370*	4.9
O=C(O)c1cc(C(=O)O)cc(-c2ccc(/C=c3/sc4nc5ccccc5n4c3=O)o2)c1	-45.1	.	.	.	.	.
COc1ccc(C(=O)Nn2cc3c(c2-c2ccccc2)c(=O)n(C)c(=O)n3C)cc1	-3.6	i	-1.2	1.0	20615*	-0.5
O=C(c1cc(C2CC2)nn1-c1ccccc1)N1CCN(S(=O)(=O)c2ccccc2F)CC1	2.1	i	1.8	-9.5	2756	0.1
CCc1cccc2c(C(=O)CSc3nnc(-c4ccoc4C)n3C)c[nH]c12	1.7	i	-3.6	1.2	22498*	2.6
CC(=O)c1ccc(NC(=O)COc2ccccc2C(=O)Nc2ccc(C)cn2)cc1	-25.8	-0.5	-0.9	-3.1	3218	-1.1
CC(=O)N[C@@H](Cc1c[nH]c2ccccc12)C(=O)NCc1ccccc1	8.1	i	0.3	-3.6	4778	-1.7
O=C(Nc1ccc(Cl)cc1)Nc1ccccc1C(=O)O	5.6	0.0	4.5	-6.2	3621	-0.6
COc1ccc(CN2CC34C=CC(O3)C(C(=O)O)C4C2=O)cc1 (centres undefined)	12.4	0.9	-8.7	-7.4	6173	-0.7
COc1ccc(Cl)cc1NC(=O)CN(C)C(=O)CN1C(=O)NC(C)(c2ccc3ccccc3c2)C1=O (centres undefined)	-1.1	-0.8	-0.1	6.4	3587	0.2
COc1ccccc1NC(=O)c1cc(S(=O)(=O)N2CCC3(CC2)OCCO3)ccc1F	-3.9	-0.2	-0.4	0.8	20818*	-0.2
SMILES	MazEF act	Vc quorum ag	Anthrax LF inh2	BoNT F protease	Autofluor counter	BoNT A protease
O=S(=O)(c1cccc(-n2cnnn2)c1)N1CCOCC1	6.1	-4.8	-2.1	-0.5	5253	-0.1
Oc1cccc2ccc(Nc3ccccn3)nc12	15.3	-0.2	33.7*	25.8	11243	10.0
CCn1c(=O)n(CCc2ccccc2)c(=O)c2c3c(sc21)CCCC3	1.0	-0.2	-2.3	2.1	22638*	1.6
Cc1cc(C)c2c(N)c(C(=O)NC3CC3)sc2n1	2.2	i	-10.5	-2.9	4067	-0.5
NC(=O)C1CCN(C(=O)NC2CC(=O)N(c3ccc4c(c3)OCCO4)C2)CC1 (centres undefined)	2.3	0.7	1.6	4.1	6292	-2.1
CCN1C(=O)CC(c2ccco2)Sc2ccccc21 (centres undefined)	5.4	i	-4.3	-8.1	17133*	-2.9
COc1cc(C(c2c(C)[nH][nH]c2=O)c2c(C)[nH][nH]c2=O)ccc1OS(=O)(=O)c1ccccc1	-3.4	i	-4.0	-5.3	16308*	-1.0
Nn1c(SCC(=O)Nc2ccc(F)cc2)nnc1C1CCCCC1	5.0	-2.1	-4.6	2.8	21577*	?
CCN(CC)S(=O)(=O)c1ccc(Cl)c(C(=O)NC)c1	1.5	i	-0.3	9.0	2453	0.5
COC(=O)[C@@]1(Cc2ccc(F)cc2)[C@H]2c3cc(C(=O)N4CCCC4)n(C)c3C[C@H]2CN1C(=O)c1ccccc1	.	.	5.9	7.4	4468	-0.5
CCOC(=O)c1cnc(-n2nc(C)cc2C)nc1N1CC(C)OC(C)C1 (centres undefined)	-1.4	-6.2	-1.6	0.8	21874*	2.9
CCC(C)[C@H](NC(=O)NCC1CCCO1)C(=O)OC (some centres undefined)	10.9	i	-1.0	-4.9	24826*	-4.7
COc1ccc(-c2nnn(CC(=O)N(CC(=O)NCCC(C)C)Cc3cccs3)n2)cc1OC	-4.4	-0.2	-2.7	-2.5	16733*	?
CC(=O)Nc1nc(C)c(Oc2ccc(Cl)cc2)c(=O)[nH]1	0.6	-0.6	4.7	?	4207	?
CCOc1ccccc1N=Nc1c(C)[nH]n(C(N)=S)c1=O	-16.7	-0.8	-0.6	56.5*	3759	2.6
CC1(C)CC(=O)C(C2(O)C(=O)N(Cc3ccccc3)c3ccccc32)CO1 (centres undefined)	2.6	-5.8	-1.0	-1.1	22533*	?
Cc1cc2occ(CC(=O)Nc3nccs3)c2cc1C(C)C	9.1	i	-1.6	2.3	22242*	?
CCOC(=O)C1=C(C)C(c2ccccc2O)NC(=O)N1 (centres undefined)	9.2	-0.2	0.5	1.8	19487*	2.2
Cc1cn([C@H]2C[C@H](O)[C@@H](CNS(=O)(=O)N3CCCC3)O2)c(=O)[nH]c1=O	2.3	-0.4	1.7	-2.6	3586	-0.2
CCc1ccc(NC(=S)Nc2cc(OC)c(NC(=O)C(C)C)cc2OC)cc1	2.3	-0.3	-0.1	-3.5	4421	-0.6
CC(C)c1ccc(NC(=S)NCc2cccs2)cc1	-0.6	i	-1.5	-6.5	21787*	-3.6
C=CCSc1nnc(-c2cccc3ccccc23)o1	-4.3	0.6	-0.4	10.5	2777	-0.1
O=C(CCC1COc2ccccc2O1)NC1CCCCC1 (centres undefined)	9.0	i	0.4	1.9	23549*	-0.4
